Source: PubChem BioAssay
Active and inactive are the calls of the source.

Key:
[1] = test system: Human papillomavirus type 1a protein E7 (residues 44-93); experiment: small molecules binding HPV E7 44-93 – biochemical, small-molecule microarray, residues 44-93, 635 nm fluorescence, primary screen (AID 1108); conditions: fluorescence 635 nm, higher = more signal;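 note: E7 fragment applied at 1 µg/mL in TBST for 1 h at 4 C; score combines spot fluorescence with its signal to noise ratio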
[2] = hepatitis C replication reporter changes, two-sided – Huh7 cells, luciferase reporter, HCV replication inhibitor project, primary screen (AID 1109); conditions: Huh7 HCV replicon luciferase reporter, 48 h; higher = more signal;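 note: huh7 hepatoma cells harbouring a luciferase neomycin HCV replicon reporter; luciferase luminescence as measure of HCV replicon replication; test concentration not given here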
[3] = biological target: Left-right determination factor 2 (Homo sapiens) (UniProt O00292); experiment: small molecules binding LEFTY2 protein – biochemical, small-molecule microarray, 635 nm fluorescence scan, primary screen (AID 1110); conditions: higher = more signal
Left-right determination factor 2 (Homo sapiens), sequence (O00292 whole entry, looked up): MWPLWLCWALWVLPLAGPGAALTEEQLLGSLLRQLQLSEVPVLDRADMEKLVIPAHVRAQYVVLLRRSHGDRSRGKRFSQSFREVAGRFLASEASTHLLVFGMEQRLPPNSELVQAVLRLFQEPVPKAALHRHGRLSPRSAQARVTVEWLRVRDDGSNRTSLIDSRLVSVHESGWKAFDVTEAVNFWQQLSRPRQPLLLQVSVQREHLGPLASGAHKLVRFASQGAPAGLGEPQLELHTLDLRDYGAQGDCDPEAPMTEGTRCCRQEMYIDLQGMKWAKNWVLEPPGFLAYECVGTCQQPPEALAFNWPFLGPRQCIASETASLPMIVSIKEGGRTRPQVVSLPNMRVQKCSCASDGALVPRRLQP

[4] = biological target: Calmodulin-1 (Homo sapiens) (UniProt P0DP23); experiment: small molecules binding calmodulin-1 with EGTA – biochemical, small-molecule microarray, Cy5-labelled CALM1, profiling panel (AID 1111); conditions: Cy5-CALM1 binding fluorescence, higher = more signal;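 note: labelled calmodulin applied in Tris saline Tween buffer holding calcium plus EGTA and DTT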
[5] = biological target: Calmodulin-1 (Homo sapiens) (UniProt P0DP23); experiment: small molecules binding Ca-loaded calmodulin-1 – biochemical, small-molecule microarray, Cy5-labelled CALM1, plus calcium, artefact control for SMM control-protein annotation, profiling panel (AID 1112); conditions: Cy5-CALM1 binding fluorescence, higher = more signal;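 note: score merges spot fluorescence with signal to noise from triplicate slides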
[6] = probe aWnt5a binding to arrayed compounds – biochemical, biotinylated probe, 635/667 nm fluorescence, primary screen (AID 1113); conditions: small-molecule microarray, higher = more signal;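 note: score merges 667 nm fluorescence intensity with signal-to-noise per printed feature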
[7] = probe aShh binding to arrayed compounds – biochemical, biotinylated probe, 635/667 nm fluorescence, primary screen (AID 1114); conditions: small-molecule microarray, higher = more signal;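 note: probe is biotin-labelled aShh protein from a stem cell growth factor screen; measures binding of labelled protein to compounds printed on the slide; score merges feature fluorescence at 667 nm with signal-to-noise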
[8] = probe aNog binding to arrayed compounds – biochemical, biotinylated probe, 635/667 nm fluorescence, primary screen (AID 1115); conditions: small-molecule microarray, higher = more signal;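 note: probe is biotinylated aNog protein used at 0.15 µg/mL for 1 h at 4 C; z-score combines 667 nm fluorescence of each spot with its signal to noise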
[9] = biological target: Torsin-1A-interacting protein 1 (Homo sapiens) (UniProt Q5JTV8); experiment: compound microarray binding of lysate hLAP1 – cell lysate, small-molecule microarray, COS7 lysate, 635/667 nm fluorescence, primary screen (AID 1116); conditions: 635 nm fluorescence, higher = more signal
Torsin-1A-interacting protein 1 (Homo sapiens), sequence (Q5JTV8 whole entry, looked up): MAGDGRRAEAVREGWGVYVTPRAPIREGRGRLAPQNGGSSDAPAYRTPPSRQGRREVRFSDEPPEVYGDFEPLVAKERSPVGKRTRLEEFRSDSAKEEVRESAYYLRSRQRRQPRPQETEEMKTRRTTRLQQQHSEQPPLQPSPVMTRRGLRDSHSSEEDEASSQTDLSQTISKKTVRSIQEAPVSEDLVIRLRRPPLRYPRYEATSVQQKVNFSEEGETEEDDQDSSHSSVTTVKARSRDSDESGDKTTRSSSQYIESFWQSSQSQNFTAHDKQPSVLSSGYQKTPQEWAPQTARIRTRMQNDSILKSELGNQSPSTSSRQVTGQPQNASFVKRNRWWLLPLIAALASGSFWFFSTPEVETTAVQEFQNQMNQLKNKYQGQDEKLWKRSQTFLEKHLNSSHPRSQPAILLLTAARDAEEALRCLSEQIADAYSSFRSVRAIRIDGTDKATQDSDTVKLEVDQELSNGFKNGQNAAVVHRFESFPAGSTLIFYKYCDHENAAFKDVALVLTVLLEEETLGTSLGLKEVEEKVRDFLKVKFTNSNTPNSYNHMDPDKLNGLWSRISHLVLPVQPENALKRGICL

[10] = biological target: Alpha-bungarotoxin (Bungarus multicinctus) (UniProt P60615); experiment: compounds binding labelled alpha-BTX control protein – biochemical, small-molecule microarray, Alexa647 label, 635/667 nm fluorescence, artefact control for SMM control protein annotation, profiling panel (AID 1117); conditions: alpha-BTX-A647 binding fluorescence, higher = more signal
Alpha-bungarotoxin (Bungarus multicinctus), sequence (P60615 whole entry, looked up): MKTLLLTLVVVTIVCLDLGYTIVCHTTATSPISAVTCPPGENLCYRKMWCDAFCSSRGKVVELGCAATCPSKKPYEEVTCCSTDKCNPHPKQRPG

Albumin (Bos taurus) = Albumin (Bos taurus) (UniProt P02769); experiment: compounds binding labelled BSA control protein – biochemical, small-molecule microarray, Alexa647 label, 635/667 nm fluorescence, artefact control for SMM control protein annotation, profiling panel (AID 1118); conditions: BSA-A647 binding, fluorescence 635 nm, higher = more signal;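 note: score merges 667 nm emission intensity and signal-to-noise per printed compound spot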
Albumin (Bos taurus), sequence (P02769 whole entry, looked up): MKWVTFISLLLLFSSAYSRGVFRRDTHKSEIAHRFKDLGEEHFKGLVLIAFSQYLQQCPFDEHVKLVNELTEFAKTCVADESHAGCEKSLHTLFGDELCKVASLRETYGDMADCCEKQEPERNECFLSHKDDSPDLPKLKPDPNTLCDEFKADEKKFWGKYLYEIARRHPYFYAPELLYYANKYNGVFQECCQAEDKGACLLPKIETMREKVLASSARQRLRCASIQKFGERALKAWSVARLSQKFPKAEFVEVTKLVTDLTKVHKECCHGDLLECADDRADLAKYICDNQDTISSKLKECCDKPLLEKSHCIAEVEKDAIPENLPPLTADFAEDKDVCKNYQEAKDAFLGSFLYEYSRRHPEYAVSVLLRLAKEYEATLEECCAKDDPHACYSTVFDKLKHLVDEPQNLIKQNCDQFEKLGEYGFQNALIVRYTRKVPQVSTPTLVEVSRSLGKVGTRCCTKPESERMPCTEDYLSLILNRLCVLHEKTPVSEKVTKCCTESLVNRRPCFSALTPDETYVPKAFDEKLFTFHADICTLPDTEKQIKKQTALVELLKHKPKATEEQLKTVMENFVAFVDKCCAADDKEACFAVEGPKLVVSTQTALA

[11] = probe aXIP binding to arrayed compounds – biochemical, NeuroSMM set, 635/667 nm fluorescence, primary screen (AID 1119); conditions: small-molecule microarray, higher = more signal, called active from +8 up or from −8 down;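 note: probe is the protein aXip251-270 applied at 1 µg/mL to compound-printed slides; binding of probe to printed compounds measured as 667 nm fluorescence plus signal to noise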
[12] = probe aNOTCH3 binding on compound microarray – biochemical, small-molecule microarray, 635/667 nm fluorescence, primary screen (AID 1120); conditions: higher = more signal;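 note: probe is a biotin-tagged antibody raised against NOTCH3 rather than NOTCH3 protein; score merges spot fluorescence near 667 nm with spot signal to noise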
[13] = probe aNOTCH2 binding on compound microarray – biochemical, small-molecule microarray, 635/667 nm fluorescence, primary screen (AID 1121); conditions: higher = more signal;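 note: score merges feature fluorescence read at 667 nm with its signal to noise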
[14] = biological target: Carbonic anhydrase 2 (Homo sapiens) (UniProt P00918); experiment: compounds binding carbonic anhydrase 2 – biochemical, small-molecule microarray, Alexa647-labelled CAII, profiling panel (AID 1122); conditions: CAII-A647 binding fluorescence, higher = more signal
[15] = COS7 lysate on small-molecule microarray, probe aHis, 635 nm (AID 1123); conditions: COS7 cell lysate, fluorescence, higher = more signal;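 note: z-score combines 667nm fluorescence intensity with signal-to-noise per printed compound spot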
[16] = probe aLAP1 signal on lysate-treated microarray – cell lysate, small-molecule microarray, COS7 lysate, primary screen (AID 1124); conditions: probe aLAP1, fluorescence, higher = more signal;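 note: lysate comes from COS7 cells expressing LAP1 and is applied at 0.3 µg/mL; score merges spot fluorescence near 667 nm with signal-to-noise over triplicate slides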
Sam68 (KHDRBS1) = experiment: compounds binding KHDRBS1 protein – biochemical, small-molecule microarray, 635 nm fluorescence, primary screen (AID 1125); conditions: higher = more signal;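 note: score merges 667 nm channel intensity with signal to noise over triplicate slides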
[17] = test system: Chordin-like protein 2 (CHRDL2); experiment: compounds binding chordin-like 2 – biochemical, small-molecule microarray, 635 nm fluorescence, primary screen (AID 1126); conditions: fluorescence 635 nm, higher = more signal;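 note: printed compound slides probed with Chrdl2 protein at 4 µg/mL for 1 h at 4 C; score merges 667 nm emission intensity with signal to noise over three replicate slides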
[18] = biological target: Concanavalin-A (Canavalia ensiformis) (UniProt P02866); experiment: compounds binding concanavalin A lectin – biochemical, small-molecule microarray, Alexa647 label, 635 nm, artefact control for SMM control protein annotation, primary screen (AID 1127); conditions: ConA-A647 binding fluorescence, higher = more signal;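 note: z combines 667 nm emission intensity with signal-to-noise across three replicate slides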
Concanavalin-A (Canavalia ensiformis), sequence (P02866 whole entry, looked up): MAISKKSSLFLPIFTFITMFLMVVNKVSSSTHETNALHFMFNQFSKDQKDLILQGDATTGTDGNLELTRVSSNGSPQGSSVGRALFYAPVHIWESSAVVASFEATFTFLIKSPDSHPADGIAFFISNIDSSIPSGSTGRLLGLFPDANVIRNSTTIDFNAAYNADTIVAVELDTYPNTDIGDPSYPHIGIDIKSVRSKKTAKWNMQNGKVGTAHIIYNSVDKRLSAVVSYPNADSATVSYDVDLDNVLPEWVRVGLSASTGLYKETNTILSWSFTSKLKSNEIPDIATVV

| Compound | composite z-score [1] | z-score [2] | composite z-score [3] | composite z-score [4] | composite z-score [5] | composite z-score [6] | composite z-score [7] | composite z-score [8] | composite z-score [9] | composite z-score [10] | composite z-score (Albumin (Bos taurus)) | composite Z-score [11] | composite z-score [12] | composite z-score [13] | composite z-score [14] | composite z-score [15] | composite z-score [16] | composite z-score (Sam68 (KHDRBS1)) | composite z-score [17] | composite z-score [18] |
| --- | --- | --- | --- | --- | --- | --- | --- | --- | --- | --- | --- | --- | --- | --- | --- | --- | --- | --- | --- | --- |
| COCCOC(=O)N1C(=O)[C@@]2(c3cc(C#CCNC(N)=O)ccc31)[C@H](C(=O)N1CCc3cc(OC)c(OC)cc3C1)[C@H]1C(=O)O[C@H](c3ccccc3)[C@H](c3ccccc3)N1[C@@H]2c1ccc(OCCO)cc1 | 0.581 | -0.45 | 0.556 | 0.432 | -0.178 | -0.0236 | 0.0637 | -0.794 | 0.5 | 0.399 | -0.717 | 0.202 (inactive) | 0.289 | -0.186 | 0.225 | 0.423 | 0.406 | 0.398 | 0.286 | 1.09 |
| COc1ccc(CCN2C(=O)[C@@]3(Cc4ccccc42)c2ccccc2C(=O)N(Cc2ccccc2Cl)[C@H]3c2ccc(CO)cc2)cc1 | -0.782 | 0.0889 | -0.622 | 0.102 | 0.45 | -0.176 | -0.138 | -0.272 | 0.0577 | 0.0121 | -0.091 | -0.0503 (inactive) | -0.125 | -0.137 | 0.855 | -0.247 | 0.296 | -0.383 | -1.06 | -0.199 |
| CS(=O)(=O)CCOC(=O)C1=CC(CCCO)=CC(c2cccs2)N(Cc2cc3c(cc2Br)OCO3)C=C1C(=O)OCCS(C)(=O)=O (stereo not given) | 1.27 | -1.22 | 0.858 | 1.29 | 0.671 | 0.0968 | 0.0639 | -0.261 | 0.955 | 1.8 | 0.974 | 1.05 (inactive) | 0.183 | -0.0149 | 0.337 | 1.64 | 0.817 | 1.3 | 0.164 | 0.986 |
| COc1ccc(C(=O)Nc2cccc(CN3C(=O)[C@]4(O[C@H](CC(=O)N5CCC[C@H]5CO)[C@@H]([Si](C)(C)c5ccc(OC)cc5)[C@@H]4C)c4ccccc43)c2)cc1 | 1.23 | -2.84 | 0.419 | 0.418 | 0.252 | -0.0285 | -0.0959 | 0.0733 | 1.06 | 0.954 | 0.114 | 0.535 (inactive) | -0.0044 | -0.112 | 0.485 | 1.79 | 0.276 | 1.01 | 0.76 | 1.02 |
| CCCNC(=O)[C@@H]1c2ccccc2C(=O)N(Cc2ccccc2)[C@H]1c1ccc(CO)cc1 | 0.656 | -0.481 | -0.595 | -0.0977 | -1.35 | -0.152 | -0.138 | -0.216 | 0.142 | 0.918 | -0.271 | 0.842 (inactive) | 0.0631 | -0.0715 | 0.202 | 1.1 | -0.036 | 0.22 | -0.592 | 1.01 |
